Screening data: PubChem, National Center for Advancing Translational Sciences (NCATS)
Pf growth 96h = inhibits malaria parasite growth, 96 h. Potency, µM (doses to about 28.7 µM), inactives show top-dose activity change, negative = inhibition, actives largely listed as inhibitors. P. falciparum luciferase reporter growth, 96 h. actives 6.9% (n = 320,000); also: potency is read from the fitted curve at half-maximal effect; % is scaled to controls: 0 for no effect and ±100 for the full control effect
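P. falciparum expressing integrated firefly luciferase, in erythrocytes at 2% hematocrit, 0.05% parasitemia, incubated with compounds 96 h at 37 C, 5% CO2. Growth inhibition read as loss of luminescence; two-generation exposure targets delayed-death apicoplast inhibitors.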
HCMV antiviral = blocks human cytomegalovirus replication | HFF cells, HCMV-luciferase reporter, 72 h; hits give low values | activity change, negative = inhibition, % at 57.5 µM | actives 4.5% (n = 410,000) | AID 1259415; in the data active = activity change below about -60%; inconclusive = no clear call, values can overlap the other calls; inactive = above about -39%; also: % is scaled to controls: 0 for no effect and ±100 for the full control effect
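Two-dose cell screen: HFF monolayers treated with compounds and infected with luciferase-expressing HCMV at 1 PFU/cell, 72 h at 37C, then lysed for luciferase measurement.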
SARS PLpro yeast = blocks SARS-CoV papain-like protease in a yeast assay; actives 0.19% (n = 330,000); Potency, µM (titrated, usually from 32.9 µM), for the others: at the highest dose activity, positive = growth rescue, hits mostly activators; S. cerevisiae expressing SARS-CoV PLpro, growth rescue; calls by dose curve; also: potency is read from the fitted curve at half-maximal effect; 0% is about no effect; nearly all actives have a fitted effect of over 55% in size
HCV inh = blocks hepatitis C virus | Potency, µM (doses to about 41.8 µM), for inactives: at the highest dose activity change, negative = inhibition, usual class: inhibitors | Huh7.5.1 HCVcc-Cre infection, luciferase reporter, 44 h | AID 651820 | actives 3.4% (n = 340,000); also: potency is read from the fitted curve at half-maximal effect; % is scaled to controls: 0 for no effect and ±100 for the full control effect
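Infectious HCVcc-Cre (~0.5 moi) was added to cells just after compound, with cells seeded 4 h earlier at 1,000 per well. Luciferase activity after 44 h culture reported infection; substrate was incubated 15 min at room temperature before reading.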
Pf growth 48h = inhibits P. falciparum growth in the first generation, 48 h; P. falciparum luciferase growth in erythrocytes, 48 h; Potency, µM (titrated, usually from 28.7 µM), without a hit: at the highest dose activity change, negative = inhibition, hits mostly inhibitors; actives 5.9% (n = 310,000); AID 504832; also: potency is read from the fitted curve at half-maximal effect; % is scaled to controls: 0 for no effect and ±100 for the full control effect
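Growth was read as firefly luciferase luminescence after a 48 h, 37 C, 5% CO2 exposure of compounds to reporter-bearing P. falciparum cultures (0.1% parasitemia, 2% hematocrit final) in Albumax-supplemented RPMI 1640.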
Sm TGR inh = inhibitors of Schistosoma mansoni thioredoxin glutathione reductase; Q962Y6; purified TGR, DTNB reduction, TNB absorbance 405 nm; Potency, µM (doses to about 114 µM), without a hit: at the top dose activity change, negative = inhibition, most hits filed as inhibitors; actives 3% (n = 360,000); AID 485364; also: potency is read from the fitted curve at half-maximal effect; % is scaled to controls: 0 for no effect and ±100 for the full control effect; nearly all actives have a fitted effect of over 60% in size
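First, TGR (20 nM dispensed) and NADPH were mixed with compound. Second, a 15 min room-temperature incubation followed. Third, further NADPH and then DTNB were added to start the reaction. Finally, TNB absorbance was monitored kinetically.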
* marks the source's active call; other numbers are inactive results; u = inconclusive; x = no result shown; [ ] = remark or other dose. A selection: hits, their analogues and other compounds. The true share with any hit is near 15%. Unless noted, calls follow the shape of the dose curve; as a rule, active = well fitted curve in the direction sought with a large enough effect; inconclusive = small, poorly fitted or top-dose-only effect, or another doubt; inactive = no such curve, though single readings can be large; an effect the other way counts as inactive or inconclusive.

SMILES	Pf growth 96h	HCMV antiviral	SARS PLpro yeast	HCV inh	Pf growth 48h	Sm TGR inh
CCN(c1ccccc1)S(=O)(=O)c1ccc(C(=O)Oc2ccc(C(C)=O)cc2)cc1	0.1%	32.7	-0.4%	11.2%	-18.8%	-7.7%
CCCC(=O)OC[C@@H](OC(=O)CCC)[C@@H](OC(=O)CCC)[C@H](Cn1c2nc(=O)[nH]c(=O)c-2nc2cc(C)c(C)cc21)OC(=O)CCC	12µM*	16.6	x	x	u	x
Cc1nn(-c2ccccc2)c(-n2cccc2)c1C(=O)NCc1ccccc1Cl	x	-19.3	x	x	x	4.7%
Cc1cccc(CS(=O)(=O)c2ncc(Cl)c(C(=O)Nc3nc4ccc(F)cc4s3)n2)c1	x	-60.3*	x	x	x	-28.1%
Cc1[nH]c2ccccc2c1C(=O)CSc1nc2ccccc2[nH]1	70.4%	38.8	5.6%	u	39.5%	13.9%
Cc1cc(C(C)(C)C)cc(C)c1Cn1c2[n+](c3ccc(C(F)(F)F)cc31)CCCCC2	u	-94.6*	-9.5%	7.08µM*	3.29µM*	-2.2%
O=C(Nc1ccccc1F)c1nc(S(=O)(=O)Cc2ccccc2F)ncc1Cl	x	-108.9*	x	x	x	2.82µM*
O=C(NC(NC(=S)Nc1ccc(Cl)cc1Cl)C(Cl)(Cl)Cl)c1cccc([N+](=O)[O-])c1 (stereo unspecified)	u	4.0	-12.8%	u	1.65µM*	3.3%
O=C(c1cc(-c2ccco2)nc2ccccc12)N1CCN(c2ccc(F)cc2)CC1	13.1µM*	60.8	-38.8%	u	u	u
COc1ccc(NC(=O)Cn2c(=O)cc(C)c3c(C)nn(C)c32)cc1	x	u	x	x	x	17.4%
Cc1nnc(Sc2cc(NCCO)c([N+](=O)[O-])c3nonc23)s1	30.0%	-9.6	4.4%	u	u	u
c1ccc(SCc2cn(C[C@H]3CC[C@@H]([C@@H]4CC[C@H](Cn5cc(CSc6ccccc6)nn5)O4)O3)nn2)cc1	14.7µM*	-24.4	-4.8%	u	-15.4%	-0.4%
COCCNc1nc(NCc2ccc(NC(C)=O)cc2)c2sc(-c3ccccc3)cc2n1	x	-97.8*	x	x	x	x
N#CC(C#N)=C(C#N)c1ccc(Nc2ccccc2)cc1	11.7µM*	28.1	-6.8%	19.2%	13.4%	2.82µM*
Cc1cccc(C(=O)Nc2ccc(N3CC=C(c4ccccc4C)CC3)c(C(=O)O)c2)c1	x	18.3	x	x	x	-16.0%
CC(=O)c1cccc(OC(=O)c2ccc3c(=O)n4c(nc3c2)CCC4)c1	u	x	1.3%	40.1%	40.6%	8.3%
Cc1cnc(C(=O)OCC(=O)Nc2ccc(Br)c(C)c2)cn1	10.2%	3.6	-8.2%	9.6%	-11.7%	2.0%
CCc1ccc(NC(=O)Cn2c(-c3cncs3)nc3ccccc32)cc1	x	1.7	x	x	x	-1.3%
Cc1ccc(C(=O)NC(=S)Nc2cccc3nsnc23)cc1	-16.6%	22.2	5.0%	7.1%	u	u
CC(C)(C)OC(=O)N[C@@H](Cc1ccccc1)c1nnc(SCC(N)=O)o1	-12.5%	3.3	1.1%	10.0%	-13.8%	9.3%
COc1ccc(CCN2C(=O)CCC2(C)c2nnnn2-c2ccc3c(c2)OCCO3)cc1OC (stereo unspecified)	x	-83.1*	x	x	x	x
Cc1ccc(C)c(Cn2c3ccccc3c3cnn(CC(=O)NCc4ccccc4)c(=O)c32)c1	x	-2.6	x	x	x	0.1%
COc1ccc(NC(=O)/C(=C/c2ccc3c(c2)OCO3)NC(C)=O)cc1	459.5%	57.9	8.8%	-0.7%	61.4%	23.2%
COc1ccc(OC)c(-c2nnc3n2N=C(c2ccc(OC)c(OC)c2)CS3)c1	3.29µM*	-67.4*	3.5%	x	5.86µM*	-3.6%
Cc1cccc(C(=O)Nc2sc3c(c2C(=O)O)CCC3)c1	61.6%	-1.3	-1.8%	-13.6%	40.9%	-26.9%
SMILES	Pf growth 96h	HCMV antiviral	SARS PLpro yeast	HCV inh	Pf growth 48h	Sm TGR inh
COc1ccnc(CS(=O)c2nc3ccc(OC(F)F)cc3[nH]2)c1OC (stereo unspecified)	-8.7%	x	x	x	-7.3%	x
Cc1ccc(N2CCN(/N=C/c3sccc3C)CC2)cc1	39.9%	-29.7	-4.3%	13.8%	23.3%	-12.4%
Cc1ccc(-n2c(SCC(=O)N3CC(=O)Nc4ccccc43)nc3ccccc3c2=O)cc1	u	-68.0*	-12.7%	4.7%	13.1µM*	-3.5%
CCN(/C(N)=N/c1nc(C)cc(C)n1)c1ccccc1	-4.2%	1.1	2.7%	5.8%	8.9%	3.0%
COc1ccc(N2CCN(C(=O)c3ccc(CNS(=O)(=O)c4cc(C)ccc4C)cc3)CC2)cc1	-1.4%	u	-0.5%	u	-3.9%	-3.4%
CCCn1nc(C(=O)OCC(=O)Nc2ccc(C)cc2)c2ccccc2c1=O	x	-26.1	4.9%	2.5%	x	x
COc1cccc(CN(C(=O)Cc2c[nH]c3ccccc23)C(C(=O)NC2CCCCC2)c2ccc(C)o2)c1 (stereo unspecified)	u	u	-1.5%	u	13.1µM*	-6.8%
[O-][n+]1c(/C=C/c2ccccc2)ccc2ccccc21	6.57µM*	13.1	-1.5%	10µM*	110.3%	0.4%
COc1cccc(C(=O)Nc2sc3c(c2C(=O)O)CCCC3)c1	58.8%	18.2	-4.5%	12.6µM*	28.5%	-13.5%
COc1cc(CNCCc2ccccc2)cc(Cl)c1OCc1ccccc1	149.7%	-16.0	-1.8%	u	8.28µM*	5.1%
C=CCN1C=C2C(=O)C(C)(OC(=O)CCC(=O)OC)C(=O)C(Br)=C2C=C1c1ccc(OC)cc1 (stereo unspecified)	u	x	0.5%	u	14.7µM*	u
Cc1ccc(C)c(OCC(=O)N2CCN(c3ncccn3)CC2)c1	u	-9.0	2.2%	7.7%	u	-12.8%
CCOC(=O)[C@H]1[C@H]2COc3cc(OC)ccc3[C@@H]2N2C(=O)CN(C)C(=O)[C@@]12C	x	-10.5	-1.4%	13.6%	x	x
COc1ccc(C(=O)Nc2nc3ccccc3s2)c(OC)c1	13.1µM*	-96.7*	-20.2%	-8.2%	u	-3.9%
Cc1ccc(C)c(Cn2c3ccccc3c3cnn(CC(=O)NCCN4CCOCC4)c(=O)c32)c1	9.28µM*	51.9	-2.7%	-27.6%	u	-18.9%
O=C(NCc1ccco1)C(c1ccncc1)N(C(=O)Cn1nnc2ccccc21)c1ccccc1F (stereo unspecified)	0.0%	19.4	-1.2%	-3.7%	2.8%	-35.5%
